High-throughput results (PubChem)
BoNT-A LC inh2: inhibitors of Botulinum neurotoxin A light chain protease; multiplex microsphere protease substrate cleavage, flow cytometry; inhibition, % at 10 µM; 360,000 compounds, 0.17% hits; AID 588499
MazEF act: MazEF (E. coli) toxin RNase activation; P0AE70; FAM/BHQ RNA-DNA oligo cleavage fluorescence, 5 h; activation, % at 20 µM; 350,000 compounds, 0.32% hits; AID 504720; in the data active means activation above about 50%
Target sequence (P0AE70 whole entry, looked up): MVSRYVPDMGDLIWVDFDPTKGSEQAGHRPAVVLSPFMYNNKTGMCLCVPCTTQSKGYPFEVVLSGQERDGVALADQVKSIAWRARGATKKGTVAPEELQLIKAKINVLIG
Bead autofluor: flagged as autofluorescent in microsphere protease counterscreen. compound autofluorescence counterscreen, microsphere flow cytometry; hits give high values. fluorescence intensity (no concentration beside the values). 360,000 compounds, 3.1% hits; in the data active means fluorescence intensity above about 16000; inconclusive means no clear call, values can overlap the other calls
Anthrax LF prot: anthrax lethal factor protease inhibition; P15917; multiplex microsphere protease cleavage assay, LF; inhibition, % at 10 µM; 360,000 compounds, 0.12% hits
BoNT-F LC inh: blocks Botulinum neurotoxin F light chain protease. Multiplex microsphere protease cleavage assay, flow cytometry. inhibition, % at 10 µM. 360,000 compounds, 0.22% hits. AID 588497; in the data active means inhibition above about 35%, passing the limit was not always enough; inconclusive means no clear call, values can overlap the other calls
A number is an active result; . = inactive; ? = inconclusive; / = no result given. Rows were chosen to be rich in hits. Some 3.7% of all compounds tested hit in one or more screens of this group. Unless noted, no stated cut-off is given here; in the data, active means inhibition above about 30%; inconclusive means no clear call, values can overlap the other calls; inactive means below that.

SMILES | BoNT-A LC inh2 | MazEF act | Bead autofluor | Anthrax LF prot | BoNT-F LC inh
COc1ccc2[nH]c3c(=O)n(CCCCC(=O)N4CCC(C(N)=O)CC4)c(=S)[nH]c3c2c1 | ? | . | 20373 | . | .
O=C(CSc1ccccc1C(=O)O)Nc1cccc(C(=O)O)c1 | ? | . | 21124 | . | .
O=C(C=P(c1ccccc1)(c1ccccc1)c1ccccc1)c1ccccc1-c1ccccc1C(=O)C=P(c1ccccc1)(c1ccccc1)c1ccccc1 | . | . | . | . | .
CCn1c(SCC(=O)NNC(=O)c2ccccc2)nnc1-c1ccncc1 | ? | . | 22311 | . | .
O=c1[nH]nc(CNc2ccc(O)cc2)c2ccccc12 | . | 444.4 | . | . | .
O=C(NCc1cccnc1)Nc1cccc(Cl)c1 | . | . | . | . | .
COc1cccc(C(=O)CSc2nc3ccccc3n2CC(=O)N2CCOCC2)c1 | . | . | . | . | .
C=CCOc1ccc(/C(CC)=N/O)c(OC)c1 | ? | . | 23301 | . | .
COc1ccc(N2CC(C(=O)Nc3ccncc3)CC2=O)cc1 (configuration not stated) | . | . | . | . | .
O=C(NCCc1ccc(C(F)(F)F)cc1)C1CCC(=O)N(CCc2cccc(F)c2)C1 (configuration not stated) | . | 64.1 | . | . | .
CCC(C)[C@H](NC(=O)NCc1ccccn1)C(=O)OC (some centres not stated) | . | . | 16131 | . | .
Cc1cc(C)n(-c2cc(-n3nc(C)cc3C)ncn2)n1 | . | . | . | . | .
CCCCCCOC(=O)C(C#N)c1nc2ccccc2nc1N1CCOCC1 (configuration not stated) | . | . | 19713 | . | .
CCC(CC)NC(=O)c1ccc2c(c1)OCCO2 | . | . | 23941 | . | .
O=C(OCc1ccc(Cl)cc1)c1cccnc1Cl | . | . | . | . | .
O=C1NC[C@H](CCCCN2CCN(CCC3CCCCC3)C(=O)C2=O)N(CCc2ccc(O)cc2)C1=O | . | / | . | . | .
CCOc1ccc(N(C(C)C(=O)NC(C)CC)S(C)(=O)=O)cc1 (configuration not stated) | . | . | 19908 | . | .
O=C(Nc1ccccc1)c1nn(-c2ccccc2)c(=O)cc1C(F)(F)F | . | 381 | . | . | .
CCN(C1CCCCC1)S(=O)(=O)c1ccc(C(=O)O)cc1 | . | . | 23470 | . | .
Cc1ccc(N(CC(O)Cn2c3ccccc3c3ccccc32)S(C)(=O)=O)cc1 (configuration not stated) | . | . | . | . | .
CN(Cc1nc2ccccc2c(=O)[nH]1)C(=O)c1cc(-c2ccc(Br)cc2)nc2ccccc12 | . | . | . | . | .
Cc1ccc(NC(=O)C2CC(=O)N(c3ccccc3Cl)C2)cc1S(=O)(=O)N1CCOCC1 (configuration not stated) | . | . | . | . | .
CCC(C)(C)n1nnnc1CN1CCC(NC(=O)c2ccccc2C)CC1 | . | . | . | . | .
C[C@@H]1CN([C@@H](C)CO)C(=O)CCCn2nncc2CO[C@@H]1CN(C)C(=O)Nc1ccc2c(c1)OCO2 | . | . | . | . | .
O=C(OCCCN=C1NS(=O)(=O)c2ccccc21)c1ccccc1F | . | . | 20170 | . | .
SMILES | BoNT-A LC inh2 | MazEF act | Bead autofluor | Anthrax LF prot | BoNT-F LC inh
Cc1cccc(CN2CCN(c3ccccn3)CC2)c1 | ? | . | 23318 | . | .
O=C(CSc1nc(O)cc(=O)n1-c1ccccc1)NCc1ccccc1 | . | . | 16693 | . | .
CCc1ccc2[nH]c(=O)c(C(c3nnnn3CC3CCCO3)N3CCCc4ccccc43)cc2c1 (configuration not stated) | . | . | . | . | .
N/C(=N\OC(=O)c1cccc(Br)c1)c1ccc(Br)cc1 | . | . | . | . | .
CN(Cc1ccccc1)Cc1c(F)cccc1F | . | . | 22850 | . | .
O=C(CSc1nnc(Cc2ccccc2)n1Cc1ccco1)NC1CCCC1 | . | . | . | . | .
Cc1ccc(C(=O)C(OC(=O)COc2ccccc2C)c2ccccc2)cc1 (configuration not stated) | . | . | 17155 | . | .
CC1(C)SC(=S)N(Cc2ccc3c(c2)OCO3)C1N(O)C(=O)NC1CCCCC1 (configuration not stated) | . | . | ? | . | .
CCOC1=C2CN(S(=O)(=O)c3ccc(C)cc3)[C@H](c3ccccc3)C[C@@H]2N(S(=O)(=O)c2ccccc2C)[C@H](c2ccccc2)C1 | . | / | . | . | .
CN(C(=O)c1ccc(Cl)nc1)C1(c2ccccc2Cl)CCCCC1=O (configuration not stated) | . | . | . | . | .
Cc1ccc(C)c(Nc2nc3c(S(=O)(=O)c4ccccc4)nnn3c3ccccc23)c1 | . | 135.3 | . | . | .
